Where a name gives a salt, the structure may show the parent alone.
System: HL-1
Assay: relative cell viability (CellTiter-Glo) vs DMSO control (% of DMSO control); higher = more viable cells
Summary of the method: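 HL-1 mouse atrial cardiomyocytes were plated in 384-well plates at 1000 cells per well together with compounds at 40, 200, 1000 or 5000 nM in 0.01% DMSO. One day later, cells went to a hypoxic workstation (1% O2) for 48 h, then were reoxygenated for 24 h in a normal incubator, or stayed in normoxia for the same time. Cell viability was read by CellTiter-Glo luminescence and normalised to vehicle-treated control cells.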

[1] = oxygen condition: hypoxia 48 h (1% O2) + reoxygenation 24 h, 40 nM
[2] = oxygen condition: hypoxia 48 h (1% O2) + reoxygenation 24 h, 200 nM
[3] = oxygen condition: hypoxia 48 h (1% O2) + reoxygenation 24 h, 1000 nM
[4] = oxygen condition: hypoxia 48 h (1% O2) + reoxygenation 24 h, 5000 nM
[5] = oxygen condition: normoxia 72 h, 40 nM
[6] = oxygen condition: normoxia 72 h, 200 nM
[7] = oxygen condition: normoxia 72 h, 1000 nM
[8] = oxygen condition: normoxia 72 h, 5000 nM

Structure (SMILES)	relative cell viability [1]	relative cell viability [2]	relative cell viability [3]	relative cell viability [4]	relative cell viability [5]	relative cell viability [6]	relative cell viability [7]	relative cell viability [8]
Cc1onc(-c2ccccc2)c1C(=O)N[C@@H]1C(=O)N2[C@@H]1SC(C)(C)[C@@H]2C(=O)O [Oxacillin sodium monohydrate]	104	107	96.5	110	103	101	110	109
Cc1nccn1CC1CCc2c(c3ccccc3n2C)C1=O (centres undefined) [Ondansetron]	99.4	103	102	109	102	99.7	101	107
CC(C)(C(=O)O)c1ccc(C(O)CCCN2CCC(C(O)(c3ccccc3)c3ccccc3)CC2)cc1 (centres undefined) [Fexofenadine HCl]	106	96.5	99.8	99.8	107	96.2	104	110
CO[C@H]1C[C@@H]2CC[C@@H](C)[C@@](O)(O2)C(=O)C(=O)N2CCCC[C@H]2C(=O)O[C@H]([C@H](C)C[C@@H]2CC[C@@H](OCCO)[C@H](OC)C2)CC(=O)[C@H](C)/C=C(\C)[C@@H](O)[C@@H](OC)C(=O)[C@H](C)C[C@H](C)/C=C/C=C/C=C/1C [Everolimus]	79.5	75	73.9	87.5	70.4	66.9	66.5	69.7
NS(=O)(=O)c1cc(Cl)c(Cl)c(S(N)(=O)=O)c1 [Dichlorphenamide]	109	106	103	115	105	102	103	109
CCN(CCCc1ccccc1)CCCc1ccccc1 [Alverine Citrate]	107	110	102	110	102	105	106	113
CCC(CC)[C@H](NC(C)=O)[C@@H]1[C@H](O)[C@@H](C(=O)O)C[C@H]1NC(=N)N [Peramivir Trihydrate]	101	99.2	107	111	112	109	103	116
CN1[C@@H]2CC[C@H]1C[C@@H](OC(=O)c1c[nH]c3ccccc13)C2 [Tropisetron]	99.6	103	100	104	98.7	101	104	66
O=C(O)C(=O)O.[NH-][C@@H]1CCCC[C@H]1[NH-].[Pt+2] [Oxaliplatin]	99.8	102	109	114	97.4	107	105	122
Cn1c([N+](=O)[O-])cnc1COC(N)=O [Ronidazole]	107	112	106	118	112	113	121	110
O=C(c1ccccc1)c1ccc2n1CCC2C(=O)O (centres undefined) [Ketorolac]	104	105	104	109	102	98.3	103	111
CC(C)c1nc(CN(C)C(=O)N[C@@H](CCN2CCOCC2)C(=O)N[C@H](CC[C@H](Cc2ccccc2)NC(=O)OCc2cncs2)Cc2ccccc2)cs1 [Cobicistat]	109	109	108	120	111	107	108	113
CCCCOc1cc(C(=O)NCCN(CC)CC)c2ccccc2n1 [Dibucaine HCL]	103	107	108	118	109	110	109	118
Cc1cnc(C(=O)O)c[n+]1[O-] [Acipimox]	105	104	109	116	101	104	107	108
CC(C)(OCc1nn(Cc2ccccc2)c2ccccc12)C(=O)O [Bindarit]	99.2	99.8	100	3.69	96.7	100	95.7	3.69
Cc1cc(N)c2ccccc2[n+]1CCCCCCCCCC[n+]1c(C)cc(N)c2ccccc21 [Dequalinium chloride]	101	104	101	112	93.3	107	97.3	101
Nc1nc2[nH]cc(CCc3ccc(C(=O)N[C@@H](CCC(=O)O)C(=O)O)cc3)c2c(=O)[nH]1 [Pemetrexed]	116	104	85.8	74.8	104	95.5	90.8	69.6

Structure (SMILES)	relative cell viability [1]	relative cell viability [2]	relative cell viability [3]	relative cell viability [4]	relative cell viability [5]	relative cell viability [6]	relative cell viability [7]	relative cell viability [8]
C=CC(=O)N1CCC[C@@H](n2nc(-c3ccc(Oc4ccccc4)cc3)c3c(N)ncnc32)C1	98.9	96.6	101	102	101	90.2	90.5	102
O=C1C(O)=C([C@H]2CC[C@H](c3ccc(Cl)cc3)CC2)C(=O)c2ccccc21 [Atovaquone]	98.8	103	113	112	98.2	104	98.5	115
CC(=O)O[C@H]1CC[C@@]2(C)C(=CC[C@@H]3[C@@H]2CC[C@]2(C)C(c4cccnc4)=CC[C@@H]32)C1 [Abiraterone Acetate]	104	103	101	117	97.2	99.2	102	115
Cn1ccnc1S [Methimazole]	102	99.9	105	98.1	107	100	95.4	95.9
NC(=O)N1c2ccccc2CC(=O)c2ccccc21 [Oxcarbazepine]	104	105	116	102	108	127	116	109
C[C@@H](O)[C@H]1C(=O)N2C(C(=O)OCOC(=O)C(C)(C)C)=C(SC3CN(C4=NCCS4)C3)[C@H](C)[C@H]12 [Tebipenem pivoxil]	98.3	102	99.2	91.2	96.9	92.7	101	93.4
Cc1ccc(O)c([C@H](CCN(C(C)C)C(C)C)c2ccccc2)c1 [Tolterodine tartrate]	108	105	102	109	104	112	107	110
O=c1c(-c2ccc(O)cc2)coc2cc(O)ccc12 [Daidzein]	107	102	105	113	107	107	105	118
NS(=O)(=O)Cc1noc2ccccc12 [Zonisamide]	105	108	107	115	108	112	116	103
CCN1CCCC1CNC(=O)c1cc(S(=O)(=O)CC)c(N)cc1OC (centres undefined) [Amisulpride]	103	104	111	108	104	107	119	111
OC(CCN1CCCC1)(c1ccccc1)C1CCCCC1 (centres undefined) [Procyclidine HCl]	93.1	89.9	85.4	29.9	101	97.7	82.5	30.6
CN(CCOc1ccc(NS(C)(=O)=O)cc1)CCc1ccc(NS(C)(=O)=O)cc1 [Dofetilide]	102	99.8	99.2	112	101	109	106	107
CN(Cc1cnc2nc(N)nc(N)c2n1)c1ccc(C(=O)N[C@@H](CCC(=O)O)C(=O)O)cc1 [Abitrexate]	75.8	51.7	42.5	42	58.2	52.2	41.8	43.9
CC1CCc2cc(F)cc3c(=O)c(C(=O)O)cn1c23 (centres undefined) [Flumequine]	104	98.4	117	108	106	120	104	98.2
COc1cc2c(cc1OC)C(=O)C(CC1CCN(Cc3ccccc3)CC1)C2 (centres undefined) [Donepezil HCl]	106	106	110	106	95.9	102	103	107
CNCC[C@@H](Oc1ccccc1C)c1ccccc1 [Atomoxetine HCl]	102	104	108	108	100	102	103	119

From the supplement of paper PMC8371130
